# Measurements reported in PubChem BioAssay AID488899 (Broad Institute, 2010).
# The whole screen tested about 330,000 compounds, of which about 2,800 (0.85%) were called active. What follows is part of a selection rich in actives, with near analogues and random picks from the rest. Values without a mark were called inactive.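 How the source made its calls: active means mean inhibition across replicates of 60% or more, whatever share of single replicates reaches that level; inconclusive means some that reach 60%, reason not given; inactive means mean inhibition across replicates below 60%.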
# Assay: MITF transcriptional activity suppression – cell-based, SK-MEL-5, single point, luciferase, primary screen (AID 488899)
# Conditions: SK-MEL-5 TRPM1 promoter luciferase, 24 h; at 12.5 µM; hits give high values
row,Compound,inhibition
1,CC(=O)Oc1c(C(=O)c2nnc(C)o2)c(=O)n(Cc2ccccc2)c2ccccc12,66% (active)
2,Cc1c(N=Nc2ccc(N(C)C)cc2)c(=O)n(-c2ccccc2)n1C,-25.6%
3,CCN(CC)S(=O)(=O)c1ccc(N2CCCC2)c(NC(=O)c2ccc([N+](=O)[O-])o2)c1,88.5% (active)
4,Cc1ccc(-c2csc(NC3OC(=O)c4ccccc43)n2)cc1 (stereo unspecified),31.3%
5,CCOc1ccc(C(=O)NC(=S)Nc2ccc(N3CCOCC3)c(Cl)c2)cc1[N+](=O)[O-],6.29%
6,CCC(=C/c1sc2ccc3ccccc3c2[n+]1C)/C=C1\Sc2ccc3ccccc3c2N1C,77.8% (active)
7,Cc1n[nH]c(=O)c2c1nnn2Cc1ccc(F)cc1,0.048%
8,Nc1ncnc2c1cnn2C1CC(O)C(CO)O1 (stereo unspecified),-4.63%
9,CC(C)(c1ccccc1)c1ccc(OCCN)cc1,-6.11%
10,Cc1ccc(-c2cn3cc([N+](=O)[O-])ccc3n2)cc1,48.1%
11,C/C(=N\OCC(=O)O)c1ccc(Cl)cc1,-2.61%
12,CCN(C(=O)COC(=O)Cc1c(F)cccc1Cl)c1c(N)n(Cc2ccccc2)c(=O)[nH]c1=O,-2.14%
13,Cc1c(Cl)c([N+](=O)[O-])nn1Cc1ccc(C(=O)N/N=C\c2cc(Cl)ccc2O)o1,65.8% (active)
14,c1ccc2cc3c(NCCN4CCOCC4)ccnc3cc2c1,80.4% (active)
15,Cc1ccc2c(O)c(Cc3ccccc3)c(=O)[nH]c2n1,2.8%
16,COC(=O)Cn1cc(/C=C/[N+](=O)[O-])c2ccccc21,1.38%
17,COc1ccc2nc(N3C(=O)C(O)=C(C(=O)c4ccco4)C3c3ccco3)sc2c1 (stereo unspecified),10.6%
18,CCc1nn(-c2cc(Oc3cccc4ccccc34)nc(-c3ccccc3)n2)c(N)c1C#N,86.1% (active)
19,COc1ccc(/C=N/Nc2ccccc2C(=O)O)cc1,-4.16%
20,CC[C@]1(O)CC2CN(CCc3c([nH]c4ccccc34)[C@@](C(=O)OC)(c3cc4c(cc3OC)N(C=O)[C@H]3[C@@](O)(C(=O)OC)[C@H](OC(C)=O)[C@]5(CC)C=CCN6CC[C@]43[C@@H]65)C2)C1 (stereo partly specified),45.8%
21,O=C(COC(=O)C1CCN(S(=O)(=O)c2ccc3c(c2)OCCO3)CC1)Nc1ccccc1OC(F)F,-1.73%

row,Compound,inhibition
1,CC(C)(C)c1ccc(Oc2ccc(N)cc2)cc1,91.7% (active)
2,COc1ccccc1-n1nnnc1S(=O)(=O)Cc1ccc(Cl)cc1,73.6% (active)
3,Cn1c2ccccc2c2c(C(=O)N3CCN(c4ccc(F)cc4)CC3)cn(C3CCCC3)c(=O)c21,-8.48%
4,O=C(COC(=O)CSc1nnc(-c2ccc(Cl)cc2)o1)Nc1cc(Cl)cc(Cl)c1,-3.64%
5,Oc1ccccc1CN1CCN(C(c2ccccc2)c2ccccc2)CC1,5.95%
6,O=C(CCNC(=O)c1ccc([N+](=O)[O-])cc1)NC1CCCCC1,8.98%
7,COc1ccc2sc(-c3ccc(N(C)C)cc3)c(C#CCO)c2c1,-46.5%
8,CCOc1cc(N2CCOCC2)c(OCC)cc1NC(=O)c1ccc(C)s1,4.27%
9,Cc1ccccc1N1CCN(C(=O)c2cccnc2)CC1,2.88%
10,CC(=O)c1ccc(N2CCN(C(=O)CCNC(=O)Cn3ccc4ccccc4c3=O)CC2)cc1,0.055%
11,CCNC(=S)NCC,5.56%
12,COc1ccc2[nH]c3c(C)c4cc[n+](C)cc4c(C)c3c2c1,50.4%
13,Cc1ccc(C(=O)/C=C/c2c(C)nn(-c3ccccc3)c2Cl)cc1,-34.6%
14,CN(/N=C/c1ccccc1)C(=S)c1ccccc1,1.77%
15,Cc1ccc(/C=N/NC(=O)C2=NNC(c3ccccc3)(c3ccccc3)C2)c(O)c1,76.5% (active)
16,COc1ccc(S(=O)(=O)N2CCC(C(=O)N3CCc4ccccc4C3)CC2)cc1OC,1.79%
17,COc1ccc(-n2nc3c(N4CCC(C(=O)NCc5ccccc5)CC4)nnc(C)c3c2C)cc1,40.6%
18,CC(C)(CCl)C(=O)Nc1ccc(Sc2ccc(F)cc2)cc1,-9.91%
19,NC(=O)NC(CC(=O)NNC(=O)c1ccccn1)c1ccc(Cl)cc1 (stereo unspecified),-12.2%
20,CN(C(=O)c1cc2c(=O)n3ccccc3nc2s1)C1CCCCC1,-36.7%
